{"source": "PubChem BioAssay (NCI)", "note": "The panel holds about 83,000 compounds, 20% with a hit somewhere; the sample as a whole holds those more often.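 A percent growth of 40 corresponds to 60% growth inhibition; 0 means no net growth; -100 means all cells died. Active threshold: below 10.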 Unmarked numbers belong to inactive results. Activity calls are given as the source filed them.", "data": [{"system": "U251 CNS", "test": "NCI-60 one-dose screen, 48 h (100 = growth as untreated, 0 = no growth, -100 = all killed)", "conditions": "10 µM unless noted", "values": [{"compound": "CC1CN(C2CCCCC2)C(=O)NC1=O", "note": "(configuration not stated)", "growth": "110%"}, {"compound": "O=C1C=CC(=O)N1c1ccccc1N1C(=O)C=CC1=O", "growth": "108%"}, {"compound": "Cc1n(Cc2ccc3ccccc3c2)c2ccccc2[n+]1Cc1ccc2ccccc2c1", "growth": "-87.6% (active)"}, {"compound": "C[C@H]1O[C@@H](O[C@H]2[C@@H](O)C[C@H](O[C@H]3[C@@H](O)C[C@H](O[C@H]4CC[C@]5(C)C6C[C@@H](O)[C@]7(C)[C@@H](C8=CC(=O)OC8)CC[C@]7(O)C6CC[C@@H]5C4)O[C@@H]3C)O[C@@H]2C)C[C@H](O)[C@@H]1O", "note": "(some centres not stated)", "growth": "-100% (active)"}, {"compound": "O=C(CNc1ccc2c(c1)C(=O)c1ccccc1C2=O)Nc1ccc2c(c1)C(=O)c1ccccc1C2=O", "growth": "-91.4% (active)"}, {"compound": "Cc1sc2nc(N3CCCCC3)[nH]c(=O)c2c1C", "growth": "92.4%"}, {"compound": "NC(=NCCCCCCN=C(N)/N=C(\\N)Nc1ccc(Cl)cc1)/N=C(\\N)Nc1ccc(Cl)cc1", "growth": "-5.76% (active)"}, {"compound": "COc1cc(NC(=O)NCc2ccco2)ccc1-c1ccc(NC(=O)NCc2ccco2)cc1OC", "growth": "12.4%"}, {"compound": "CSc1nc(Nc2ccc(S(=O)(=O)Nc3ccon3)cc2)c(C#N)c(-c2ccc(Cl)cc2)n1", "growth": "88.2%"}, {"compound": "COP(=O)(OC)C(c1ccc(O)cc1)(c1ccc(O)cc1)c1ccc(O)cc1", "growth": "105%"}, {"compound": "C=C1CCC2C(C)(COC(=O)CC)C(OC(=O)CC)CCC2(C)C1C/C=C1/C(=O)OCC1OC(=O)CC", "note": "(configuration not stated)", "growth": "-72.3% (active)"}, {"compound": "Cc1cnc2nc(-c3ccc(N(C)C)cc3)cn2c1", "growth": "110%"}, {"compound": "Cc1ccc2nc3c(n2c1)C(=O)C(=O)c1ccccc1-3", "growth": "-86% (active)"}, {"compound": "CC(C)=CCCC(C)c1ccc(C)c2c1OCN(CC1CCNCC1)C2", "note": "(configuration not stated)", "growth": "-2.5% (active)"}, {"compound": "CCOc1cc(/C=C/C(=O)C(C(=O)/C=C/c2ccc(OC(=O)CNc3nc4ccccc4[nH]3)c(OCC)c2)C(=O)CNc2nc3ccccc3[nH]2)ccc1OC(=O)CNc1nc2ccccc2[nH]1", "growth": "-61.5% (active)"}, {"compound": "COc1ccc(C(=O)/C=C/c2cccc(Nc3ccnc4cc(Cl)ccc34)c2)cc1", "growth": "8.83% (active)"}]}, {"system": "PC-3 prostate", "test": "NCI-60 one-dose screen, 48 h (100 = growth as untreated, 0 = no growth, -100 = all killed)", "conditions": "10 µM unless noted", "values": [{"compound": "COc1cc(C2CC(C3C(=O)N(C)C(=O)N(C)C3=O)=NN2C=O)cc(OC)c1OC", "note": "(configuration not stated)", "growth": "75.9%"}, {"compound": "C=C1CCC2C3(C)COC(c4ccccc4)OC3CCC2(C)C1C/C=C1/C(=O)OCC1OC(C)=O", "note": "(configuration not stated)", "growth": "78.5%"}, {"compound": "Clc1ccc(C2=NN(c3ccc(Cl)cc3)C(c3cccc(Nc4ccnc5cc(Cl)ccc45)c3)C2)cc1", "note": "(configuration not stated)", "growth": "65.7%"}, {"compound": "CC(=O)N1N=C(c2ccc(Nc3nc(NCCO)nc(NCCO)n3)cc2)CC1c1ccc(Cl)cc1", "note": "(configuration not stated)", "growth": "81.4%"}, {"compound": "O=C(c1ccccc1)c1ccc(Oc2ccc([N+](=O)[O-])cc2[N+](=O)[O-])cc1", "growth": "75.4%"}, {"compound": "O=C(C(=O)N1CCOCC1)c1cn(CCCn2cc(C(=O)C(=O)N3CCOCC3)c3ccccc32)c2ccccc12", "growth": "89.9%"}, {"compound": "CC(C)CC1NC(=O)C(CCCN)NC(=O)C(C(C)C)NC(=O)C2CCCN2C(=O)C(Cc2ccccc2)NC(=O)C(CC(C)C)NC(=O)C(CCCN)NC(=O)C(C(C)C)NC(=O)C2CCCN2C(=O)C(Cc2ccccc2)NC1=O", "note": "(configuration not stated)", "growth": "-49.2% (active)"}, {"compound": "Cc1csc(C#Cc2cncc(O)c2)n1", "growth": "106%"}, {"compound": "COc1cc(/C=C/C(=O)C(C(=O)/C=C/c2ccc(OC(=O)CCNC34CC5CC(CC(C5)C3)C4)c(OC)c2)C(=O)CCNC23CC4CC(CC(C4)C2)C3)ccc1OC(=O)CCNC12CC3CC(CC(C3)C1)C2", "note": "(configuration not stated)", "growth": "13.6%"}, {"compound": "C/C=C(/C(=C/C)c1ccc(O)cc1)c1ccc(O)cc1", "growth": "46.2%"}, {"compound": "COc1cc(/C=C/C(=O)CC(=O)/C=C/c2ccc(OC(=O)CCNC34CC5CC(CC(C5)C3)C4)c(OC)c2)ccc1OC(=O)CCNC12CC3CC(CC(C3)C1)C2", "growth": "21%"}, {"compound": "Oc1c(Cl)cc(Cl)c(Cl)c1Cc1c(O)c(Cl)cc(Cl)c1Cl", "growth": "-6.08% (active)"}, {"compound": "COc1cc(C2CC(c3ccc(C)cc3)=NN2C=O)ccc1OCCN(C)C", "note": "(configuration not stated)", "growth": "79%"}, {"compound": "NS(=O)(=O)c1cc(C2(O)NC(=O)c3ccccc32)ccc1Cl", "note": "(configuration not stated)", "growth": "91.7%"}, {"compound": "CCn1cnc(C[C@H](NC(=O)[C@H](CCCCNC(=O)Nc2cc(C(F)(F)F)cc(C(F)(F)F)c2)NC(=O)Nc2cc(C(F)(F)F)cc(C(F)(F)F)c2)C(=O)OC)c1", "growth": "-38.5% [100 µM] (active)"}, {"compound": "CS(=O)(=O)N1CCN(Cc2cc3nc(-c4cccc5[nH]ncc45)nc(N4CCOCC4)c3s2)CC1", "note": "(tested in a mixture with another compound)", "growth": "6.61% (active)"}]}]}
